About 410 targets per protein were measured; listed, in parts, are those with the strongest signals and a random draw of the rest.
Assays:
Experiment in all cases: glycan array binding signal (z-score within array); higher = stronger binding
Details in all cases: glycan notation: IUPAC condensed, linker removed
Fuc(a1-2)Gal = molecular target: Fuc(a1-2)Gal
Procedure, shortened: (§1)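 Arrays were curated from the Consortium for Functional Glycomics database, 3228 in total, and kept only where the protein sequence was available. Binding is expressed as a within-array Z-score. This score was averaged across arrays of the same protein sequence at different concentrations or buffers and across linkers, and negative values can be read as non-binding.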

Fuc(a1-2)Gal(b1-3)GalNAc = molecular target: Fuc(a1-2)Gal(b1-3)GalNAc
Procedure, shortened: as §1

[1] = molecular target: Fuc(a1-2)Gal(b1-3)GlcNAc(b1-2)Man(a1-3)[Fuc(a1-2)Gal(b1-3)GlcNAc(b1-2)Man(a1-6)]Man(b1-4)GlcNAc(b1-4)[Fuc(a1-6)]GlcNAc
Procedure, shortened: as §1

[2] = molecular target: Fuc(a1-2)Gal(b1-3)GlcNAc6S
Procedure, shortened: as §1

Fuc(a1-2)Gal6S(b1-4)Glc = molecular target: Fuc(a1-2)Gal6S(b1-4)Glc
Procedure, shortened: as §1

[3] = molecular target: Fuc(a1-2)[Gal(a1-3)]Gal(b1-4)[Fuc(a1-3)]GlcNAc(b1-3)GalNAc
Procedure, shortened: as §1

[4] = molecular target: Fuc(a1-2)[Gal(a1-4)]Gal(b1-4)GlcNAc
Procedure, shortened: as §1

[5] = molecular target: Fuc(a1-2)[GalNAc(a1-3)]Gal(b1-4)Glc
Procedure, shortened: as §1

[6] = molecular target: Fuc(a1-2)[GalNAc(a1-3)]Gal(b1-4)[Fuc(a1-3)]GlcNAc
Procedure, shortened: as §1

[7] = molecular target: Fuc(a1-3)[Gal(b1-4)]GlcNAc(b1-3)Gal(b1-4)[Fuc(a1-3)]GlcNAc(b1-3)Gal(b1-4)[Fuc(a1-3)]GlcNAc
Procedure, shortened: as §1

[8] = molecular target: Fuc(a1-3)[Gal(b1-4)]GlcNAc(b1-3)GalNAc
Procedure, shortened: as §1

Fuc(b1-3)GlcNAc = molecular target: Fuc(b1-3)GlcNAc
Procedure, shortened: as §1

[9] = molecular target: Gal(a1-3)Gal(b1-4)GlcNAc(b1-2)Man
Procedure, shortened: as §1

[10] = molecular target: Gal(a1-3)Gal(b1-4)GlcNAc(b1-3)GalNAc
Procedure, shortened: as §1

[11] = molecular target: Gal(b1-3)[Fuc(a1-4)]GlcNAc(b1-3)Gal(b1-4)[Fuc(a1-3)]GlcNAc
Procedure, shortened: as §1

[12] = molecular target: Gal(b1-3)[GlcNAc(b1-6)]GalNAc
Procedure, shortened: as §1

[13] = molecular target: Gal(b1-4)GalNAc(a1-3)[Fuc(a1-2)]Gal(b1-4)GlcNAc
Procedure, shortened: as §1

[14] = molecular target: Gal(b1-4)GlcNAc(b1-2)Man(a1-3)[Gal(b1-4)GlcNAc(b1-2)Man(a1-6)]Man(b1-4)GlcNAc(b1-4)[Fuc(a1-6)]GlcNAc
Procedure, shortened: as §1

[15] = molecular target: Gal(b1-4)GlcNAc(b1-2)Man(a1-3)[Gal(b1-4)GlcNAc(b1-2)Man(a1-6)][Gal(b1-4)GlcNAc(b1-4)]Man(b1-4)GlcNAc(b1-4)[Fuc(a1-6)]GlcNAc
Procedure, shortened: as §1

[16] = molecular target: Gal(b1-4)GlcNAc(b1-3)Gal(b1-4)Glc
Procedure, shortened: as §1

[17] = molecular target: Gal(b1-4)GlcNAc(b1-3)Gal(b1-4)GlcNAc(b1-3)Gal(b1-4)GlcNAc
Procedure, shortened: as §1

[18] = molecular target: Gal(b1-4)GlcNAc(b1-3)Gal(b1-4)GlcNAc(b1-3)Gal(b1-4)GlcNAc(b1-2)Man(a1-3)[Gal(b1-4)GlcNAc(b1-3)Gal(b1-4)GlcNAc(b1-3)Gal(b1-4)GlcNAc(b1-2)Man(a1-6)]Man(b1-4)GlcNAc(b1-4)GlcNAc
Procedure, shortened: as §1

[19] = molecular target: Gal(b1-4)GlcNAc(b1-3)Gal(b1-4)GlcNAc(b1-3)Gal(b1-4)GlcNAc(b1-2)Man(a1-3)[Gal(b1-4)GlcNAc(b1-3)Gal(b1-4)GlcNAc(b1-3)Gal(b1-4)GlcNAc(b1-2)Man(a1-6)]Man(b1-4)GlcNAc(b1-4)[Fuc(a1-6)]GlcNAc
Procedure, shortened: as §1

[20] = molecular target: Gal(b1-4)GlcNAc(b1-3)Gal(b1-4)GlcNAc(b1-3)Gal(b1-4)GlcNAc(b1-2)[Gal(b1-4)GlcNAc(b1-3)Gal(b1-4)GlcNAc(b1-3)Gal(b1-4)GlcNAc(b1-6)]Man(a1-6)[Gal(b1-4)GlcNAc(b1-3)Gal(b1-4)GlcNAc(b1-3)Gal(b1-4)GlcNAc(b1-2)Man(a1-3)]Man(b1-4)GlcNAc(b1-4)[Fuc(a1-6)]GlcNAc
Procedure, shortened: as §1

[21] = molecular target: Gal(b1-4)GlcNAc(b1-3)Gal(b1-4)GlcNAc(b1-3)Gal(b1-4)GlcNAc(b1-3)Gal(b1-4)GlcNAc(b1-2)Man(a1-3)[Gal(b1-4)GlcNAc(b1-3)Gal(b1-4)GlcNAc(b1-3)Gal(b1-4)GlcNAc(b1-3)Gal(b1-4)GlcNAc(b1-2)Man(a1-6)]Man(b1-4)GlcNAc(b1-4)GlcNAc
Procedure, shortened: as §1

[22] = molecular target: Gal(b1-4)GlcNAc(b1-3)Gal(b1-4)GlcNAc(b1-3)Gal(b1-4)GlcNAc(b1-3)Gal(b1-4)GlcNAc(b1-2)Man(a1-3)[Gal(b1-4)GlcNAc(b1-3)Gal(b1-4)GlcNAc(b1-3)Gal(b1-4)GlcNAc(b1-3)Gal(b1-4)GlcNAc(b1-2)Man(a1-6)]Man(b1-4)GlcNAc(b1-4)[Fuc(a1-6)]GlcNAc
Procedure, shortened: as §1

[23] = molecular target: Gal(b1-4)GlcNAc(b1-3)Gal(b1-4)GlcNAc(b1-3)Gal(b1-4)GlcNAc(b1-3)Gal(b1-4)GlcNAc(b1-2)[Gal(b1-4)GlcNAc(b1-3)Gal(b1-4)GlcNAc(b1-3)Gal(b1-4)GlcNAc(b1-3)Gal(b1-4)GlcNAc(b1-6)]Man(a1-6)[Gal(b1-4)GlcNAc(b1-3)Gal(b1-4)GlcNAc(b1-3)Gal(b1-4)GlcNAc(b1-3)Gal(b1-4)GlcNAc(b1-2)Man(a1-3)]Man(b1-4)GlcNAc(b1-4)[Fuc(a1-6)]GlcNAc
Procedure, shortened: as §1

[24] = molecular target: Gal(b1-4)GlcNAc(b1-3)Gal(b1-4)GlcNAc(b1-3)Gal(b1-4)GlcNAc(b1-3)Gal(b1-4)GlcNAc(b1-3)Gal(b1-4)GlcNAc(b1-2)Man(a1-3)[Gal(b1-4)GlcNAc(b1-3)Gal(b1-4)GlcNAc(b1-3)Gal(b1-4)GlcNAc(b1-3)Gal(b1-4)GlcNAc(b1-3)Gal(b1-4)GlcNAc(b1-2)Man(a1-6)]Man(b1-4)GlcNAc(b1-4)[Fuc(a1-6)]GlcNAc
Procedure, shortened: as §1

[25] = molecular target: Gal(b1-4)GlcNAc(b1-3)Gal(b1-4)GlcNAc(b1-3)Gal(b1-4)GlcNAc(b1-3)Gal(b1-4)GlcNAc(b1-3)Gal(b1-4)GlcNAc(b1-2)[Gal(b1-4)GlcNAc(b1-3)Gal(b1-4)GlcNAc(b1-3)Gal(b1-4)GlcNAc(b1-3)Gal(b1-4)GlcNAc(b1-3)Gal(b1-4)GlcNAc(b1-6)]Man(a1-6)[Gal(b1-4)GlcNAc(b1-3)Gal(b1-4)GlcNAc(b1-3)Gal(b1-4)GlcNAc(b1-3)Gal(b1-4)GlcNAc(b1-3)Gal(b1-4)GlcNAc(b1-2)Man(a1-3)]Man(b1-4)GlcNAc(b1-4)[Fuc(a1-6)]GlcNAc
Procedure, shortened: as §1

[26] = molecular target: Gal(b1-4)GlcNAc(b1-3)Gal(b1-4)GlcNAc(b1-3)Gal(b1-4)GlcNAc(b1-3)Gal(b1-4)GlcNAc(b1-3)Gal(b1-4)GlcNAc(b1-3)Gal(b1-4)GlcNAc(b1-2)Man(a1-3)[Gal(b1-4)GlcNAc(b1-3)Gal(b1-4)GlcNAc(b1-3)Gal(b1-4)GlcNAc(b1-3)Gal(b1-4)GlcNAc(b1-3)Gal(b1-4)GlcNAc(b1-3)Gal(b1-4)GlcNAc(b1-2)Man(a1-6)]Man(b1-4)GlcNAc(b1-4)GlcNAc
Procedure, shortened: as §1

[27] = molecular target: Fuc(a1-2)Gal(b1-3)GalNAc(b1-3)Gal(b1-4)Glc
Procedure, shortened: as §1

[28] = molecular target: Gal(b1-3)GalNAc(b1-3)Gal(b1-4)Glc
Procedure, shortened: as §1

[29] = molecular target: Gal(b1-3)GalNAc(b1-4)Gal(b1-4)Glc
Procedure, shortened: as §1

Gal(b1-4)Glc = molecular target: Gal(b1-4)Glc
Procedure, shortened: as §1

Gal(b1-4)GlcNAc = molecular target: Gal(b1-4)GlcNAc
Procedure, shortened: as §1

GalNAc(b1-4)GlcNAc = molecular target: GalNAc(b1-4)GlcNAc
Procedure, shortened: as §1

[30] = molecular target: GlcNAc(a1-3)Gal(b1-4)GlcNAc
Procedure, shortened: as §1

[31] = molecular target: GlcNAc(a1-6)Gal(b1-4)GlcNAc
Procedure, shortened: as §1

GlcNAc(b1-3)Gal = molecular target: GlcNAc(b1-3)Gal
Procedure, shortened: as §1

[32] = molecular target: GlcNAc(b1-3)Gal(b1-3)GalNAc
Procedure, shortened: as §1

[33] = molecular target: GlcNAc(b1-6)Gal(b1-4)GlcNAc
Procedure, shortened: as §1

[34] = molecular target: Man(a1-2)Man(a1-2)Man(a1-3)Man
Procedure, shortened: as §1

[35] = molecular target: Neu5Gc(a2-3)Gal(b1-4)GlcNAc
Procedure, shortened: as §1

B1: B725 (Bifidobacterium sp) (protein)
chain: MNNTTRAVIATAAIGALLIPLAGCGNTTTSSGKTELTVWSWDASIDRAAKSFMKANPDITVKVSNVGSTEETYTALNNAAQAGSGLPDVTLIEYLAIPQFVHSDTLMDLSKVYNTAKLKDTFTPGTWNSVNINGGLYAMPADSGPMAYFYDKDVFDKAGISEPPTTWDEFYEDAKKIRATGSYITSDSGDAGLFNAMMWAMGGHAYKLNDDKLTINIAKDKGAQRFMDLWQKMRDEDLIDVHTKTWTDDWMKSLGDGSIASLISGAWMANNLLQGVPQATGKFRVALLPTIDGTPINGEYGGSGLAITKKIPDGKLDAAKKFVEYVTTNDEGIDARVSNGSFPATTKTLNQKDFLAKTTLRNTDGSDNEFFGGQKYNEIFSQAAKDVTGKWEFLPFEPYARSVYNDNMGSFFAGKTSFRTAADNWQKALKDYAKDQGFTVQ
glycan array binding signal (z-score) (Fuc(a1-2)Gal): -0.221
glycan array binding signal (z-score) (Fuc(a1-2)Gal(b1-3)GalNAc): -0.216
glycan array binding signal (z-score) [1]: -0.181
glycan array binding signal (z-score) [2]: -0.234
glycan array binding signal (z-score) (Fuc(a1-2)Gal6S(b1-4)Glc): -0.199
glycan array binding signal (z-score) [3]: -0.208
glycan array binding signal (z-score) [4]: -0.23
glycan array binding signal (z-score) [5]: -0.222
glycan array binding signal (z-score) [6]: -0.217
glycan array binding signal (z-score) [7]: -0.21
glycan array binding signal (z-score) [8]: -0.216
glycan array binding signal (z-score) (Fuc(b1-3)GlcNAc): -0.226
glycan array binding signal (z-score) [9]: -0.214
glycan array binding signal (z-score) [10]: -0.225
glycan array binding signal (z-score) [11]: -0.203
glycan array binding signal (z-score) [12]: -0.224
glycan array binding signal (z-score) [13]: -0.218
glycan array binding signal (z-score) [14]: -0.204
glycan array binding signal (z-score) [15]: -0.231
glycan array binding signal (z-score) [16]: 6.34
glycan array binding signal (z-score) [17]: 6.94
glycan array binding signal (z-score) [18]: 5.11
glycan array binding signal (z-score) [19]: 4.38
glycan array binding signal (z-score) [20]: 7.51
glycan array binding signal (z-score) [21]: 5.3
glycan array binding signal (z-score) [22]: 4.85
glycan array binding signal (z-score) [23]: 6.73
glycan array binding signal (z-score) [24]: 4
glycan array binding signal (z-score) [25]: 5.49
glycan array binding signal (z-score) [26]: 8.21

B2: TbCVNHOa (Tuber borchii), Q5MK11 (protein)
chain: GSHIGPYMSYADSSRNAVLTNGGRTLRAECRNADGNWVTSELDLDTCIGNPNGFLGWGMQNFSHSSEDIKLEEGGRKLTCRPKTVDGGFRERQGIDLNRIQNVNGRLVFQ
glycan array binding signal (z-score) (Fuc(a1-2)Gal): -0.262
glycan array binding signal (z-score) [27]: 3.46
glycan array binding signal (z-score) [28]: 5.6
glycan array binding signal (z-score) [29]: -0.271
glycan array binding signal (z-score) (Gal(b1-4)Glc): -0.264
glycan array binding signal (z-score) (Gal(b1-4)GlcNAc): -0.238
glycan array binding signal (z-score) [16]: 2.73
glycan array binding signal (z-score) [17]: -0.058
glycan array binding signal (z-score) (GalNAc(b1-4)GlcNAc): -0.239
glycan array binding signal (z-score) [30]: -0.293
glycan array binding signal (z-score) [31]: -0.292
glycan array binding signal (z-score) (GlcNAc(b1-3)Gal): -0.283
glycan array binding signal (z-score) [32]: -0.222
glycan array binding signal (z-score) [33]: -0.247
glycan array binding signal (z-score) [34]: 3.86
glycan array binding signal (z-score) [35]: -0.209
